Inhibition data for 40 compounds are collected here from ChEMBL document CHEMBL1157539, “Thousands of chemical starting points for antimalarial lead identification” (Nature, 2010).

This assay relates to Plasmodium falciparum. The experiment in a line: GSK_TCMDC: Inhibition of Plasmodium falciparum 3D7 in whole red blood cells, using parasite LDH activity as an index of growth. Test compounds present at 2uM. Type of assay: functional.
By Inhibition is commonly meant the share of the control response that was lost under treatment. A high value points to strong suppression. Turning to `CCC(NCc1ccc(-c2cncc(C(=O)NCC(C)C)c2)cc1)c1ccccc1.O=C(O)C(F)(F)F` (stereo not given), the Inhibition turned out to be 86%.

`OC(CNCc1ccccc1Oc1ccccc1)c1cc(Br)cs1` (stereo not given) registered an Inhibition of 94%.

In the case of `O=C(NC1CCN(Cc2ccccc2)CC1)c1cccc(-c2cc3cc(Cl)c(Cl)cc3[nH]2)c1.O=C(O)C(F)(F)F`, the Inhibition amounted to 100%.

On to `CCNc1cc(C(=O)N[C@@H](Cc2ccccc2)[C@H](O)CN[C@@H](C)c2cccc(OC)c2)cc(N2CCCC2=O)c1.O=CO`, for which the Inhibition turned out to be 95%.

`CC[C@H](C)CNC(=O)c1cncc(-c2ccc(CNCCCc3ccccc3)cc2)c1.O=C(O)C(F)(F)F` displayed an Inhibition of 100%.

For the compound `CS(=O)(=O)CCOCc1ccc(-c2ccc3ncnc(Nc4ccc(OCc5cccc(F)c5)c(Cl)c4)c3c2)o1`, the Inhibition came out at 96%.

`CCN1C(c2ccc(Cl)cc2)C(CNCc2ccccc2O)CC1(C)CO` (stereo not given) showed an Inhibition of 99%.

In turn, `CN1CCN(CCCNCc2ccc(Nc3nccc(Nc4ccc(Oc5ccccc5)cc4)n3)cc2)CC1` showed an Inhibition of 100%.

Compound `COc1cc(Nc2ccnc3ccc(C(F)(F)F)cc23)cc(OC)c1OC` yielded an Inhibition of 100%.

`O=C(O)C(F)(F)F.O=S(=O)(/C=C/c1ccccc1)N(Cc1ccc(-c2ccc(CNCCc3ccccc3)cc2)cc1)CC1CCCCN1` (stereo not given) displayed an Inhibition of 100%.

Take `COc1ccc2nccc(NC(=O)C3CCC(NCc4cnc(SC)c([N+](=O)[O-])c4)CC3)c2n1.Cl` (stereo not given): the Inhibition came to 89%.

`O=C(/C=C/c1ccc(Cl)cc1Cl)NCCCCCN1CCC(c2c[nH]c3ccccc23)CC1` returned an Inhibition of 99%.

`CCCc1cc(Cc2cnc(N)nc2N)cc(OCCCCCC(=O)O)c1OC.Cl`: the Inhibition stood at 95%.

`COc1ccc(-c2csc3ncnc(Cl)c23)cc1OC` displayed an Inhibition of 93%.

For the compound `O=C(Nc1cccc(-c2nn3ncccc3c2-c2ccnc(Nc3cccc(-c4cnco4)c3)n2)c1)c1c(F)cccc1F`, the Inhibition is listed as 97%.

`CCC(C)(C)C1CCc2[nH]c3ccccc3c(=O)c2C1` (stereo not given) gave an Inhibition of 97%.

On to `COc1ccc2nccc([C@@H](O)CN3CCC(NCC4COc5ccccc5O4)CC3)c2c1.O=C(O)C(=O)O` (stereo not given in full), for which the Inhibition was found to be 98%.

As for `Br.CCCCCCCCn1ccc(=N)cc1`, the Inhibition is 91%.

For the compound `CN1CCN(c2cc(-c3cccnc3)nc(-c3ccncc3)n2)CC1`, the Inhibition amounted to 100%.

For the compound `CN1CCCC(COc2cc3c(cc2Br)CCN3C(=O)Nc2ccc(-c3ccncc3)c(Cl)c2)C1` (stereo not given), the Inhibition came out at 100%.

Take `c1ccc(Nc2nc(-c3ccccn3)cs2)nc1`: the Inhibition stood at 87%.

Compound `CC(=O)NCCCCC1NC2(C(=O)N(Cc3ccc(C(C)(C)C)cc3)c3ccccc32)C2C(=O)N(C3CCCCC3)C(=O)C12` (stereo not given) showed an Inhibition of 91%.

As to `O=C(NCc1ccc2c(c1)OCO2)c1nn(CCN2CCC(N3CCCC3)CC2)cc1-c1ccc(Cl)c(Cl)c1`, the Inhibition amounted to 94%.

`Cc1cc(N[C@@H](Cc2ccccc2)C(=O)NCc2cccc(F)c2)nc(NCc2ccccc2C)n1.O=C(O)C(F)(F)F` registered an Inhibition of 100%.

With `COc1cc2nc(N3CCN(C(=O)c4ccco4)CC3)nc(NCc3ccccc3)c2cc1OC`, the Inhibition is 100%.

`Cc1nn(C)c(C)c1CN(Cc1nc(-c2cccc(Oc3ccccc3)c2)oc1C)C1CC1`: the Inhibition is reported as 100%.

For the compound `CC(=O)Nc1ccc(CN(Cc2ccc(OC(C)(C)C)cc2)Cc2ccc3c(c2)OCCO3)cc1`, the Inhibition turned out to be 91%.

In the case of `COc1ccc(Nc2ncc3c(-c4ccc(NC(=O)c5cccc(C(F)(F)F)c5)cc4)c[nH]c3n2)cc1OC`, the Inhibition stood at 89%.

Compound `NC(Cc1cccc(I)c1)C(=O)NCC1CCCO1.O=C(O)C(F)(F)F` (stereo not given) registered an Inhibition of 98%.

Compound `COc1ccc2nccc([C@@H](O)CN3CCC(NCc4nc5c(F)cccc5[nH]4)CC3)c2c1.O=C(O)C(=O)O` registered an Inhibition of 100%.

`CCCCOC(=O)NCCCC[C@H](NC(=O)OC(C)(C)C)C(=O)N[C@H](C(=O)OC(c1ccccc1)c1ccccc1)[C@H]1O[C@@H](n2ccc(=O)[nH]c2=O)[C@@H]2OC(C)(C)O[C@@H]21` displayed an Inhibition of 87%.

`COc1ccc2nccc([C@@H](O)CN3CCC(NCCOc4ccc(F)cc4Cl)CC3)c2c1.O=C(O)C(=O)O` showed an Inhibition of 99%.

`CCCC(=O)c1cnc2c(OCCCc3c[nH]cn3)cccc2c1Nc1c(C)cccc1C` showed an Inhibition of 98%.

Compound `O=C(NCCCCCN1CCC(c2c[nH]c3ccccc23)C1)Nc1ccc(Cl)c(Cl)c1` (stereo not given) gave an Inhibition of 95%.

Regarding `Cc1cc2ncn(-c3nccc(NCc4ccc(F)c(C)c4)n3)c2cc1C.O=C(O)C(F)(F)F`, the Inhibition is 90%.

Compound `COCc1cccc(-c2cc(-c3ccc(S(C)(=O)=O)cc3)cnc2N)c1` returned an Inhibition of 98%.

The compound `CCNc1cc(C(=O)N[C@@H](Cc2ccccc2)[C@H](O)CNC2(CC)CC2)cc(N2CCCCS2(=O)=O)c1.Cl` had an Inhibition of 97%.

Turning to `Clc1ccc(CNc2nc(NCCc3c[nH]cn3)nc(NC3CCCCC3)n2)cc1`, the Inhibition is recorded as 100%.

The compound `CN(C)CCNC(=O)N1CCCN(c2ncnc3cc(-c4ccc(Cl)cc4)sc23)CC1.O=C(O)C(F)(F)F` displayed an Inhibition of 98%.

`O=C(O)C(F)(F)F.O=c1ccc2ccc(F)c3c2n1CC3CN1CCC(NCc2cccc(-c3ccccc3F)c2)CC1` (stereo not given) yielded an Inhibition of 100%.
